Experimental data reported in PubChem BioAssay.
Activity calls are given as the source filed them.

Assays:
[1] = small molecules captured by biotinylated probe aFSTL3 – biochemical, small-molecule microarray, fluorescence 635/667, stem cell growth factor project, primary screen (AID 1064); conditions: higher = more signal;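 further: measures binding of the biotinylated anti-FSTL3 antibody to printed compounds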
[2] = binders from COS7 lysate, DM2A8 probe, primary screen, torsin A project, cell lysate, small-molecule microarray, fluorescence 635/667 (AID 1065); conditions: higher = more signal, COS7 lysate expressing mutant human TOR1A
[3] = small molecules captured by biotinylated probe aFGF2 – biochemical, small-molecule microarray, fluorescence 635/667, stem cell growth factor project, primary screen (AID 1067); conditions: higher = more signal;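 further: measures binding of biotinylated aFGF2 protein to printed compounds on slides; z-score merges feature fluorescence and signal-to-noise across triplicate slides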
[4] = small molecules captured by biotinylated probe aFGF10 – biochemical, small-molecule microarray, fluorescence 635/667, stem cell growth factor project, primary screen (AID 1071); conditions: higher = more signal;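 further: score merges 667 nm spot intensity and signal to noise from triplicate slides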
[5] = biological target: Neurogenic locus notch homolog protein 2 (Homo sapiens) (UniProt Q04721); test: small molecules binding Notch2 protein – biochemical, small-molecule microarray, 635 nm fluorescence, stem cell growth factors, primary screen (AID 1073); conditions: higher = more signal
[6] = biological target: Pro-neuregulin-1, membrane-bound isoform (Homo sapiens) (UniProt Q02297); test: small molecules binding neuregulin-1 protein – biochemical, small-molecule microarray, fluorescence 635/667, psychiatric disease protein project, primary screen (AID 1075); conditions: NRG1 binding, 635 nm fluorescence, higher = more signal;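 further: score combines 667 nm spot fluorescence with signal to noise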
[7] = tested on: Neuregulin-1 EGF-like domain; test: small molecules binding NRG1 EGF domain – biochemical, small-molecule microarray, 635 nm fluorescence, primary screen (AID 1081); conditions: higher = more signal;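 further: binding of the protein to compounds printed on small-molecule microarray slides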
[8] = FRG1 expression reporter modulators in myotubes – cell-based, C2C12 myotubes, firefly/Renilla luciferase, luminescence, FRG1 inhibition for FSHD, primary screen (AID 1084); conditions: FRG1 promoter luciferase, higher = more signal, called active from +8 up or from −8 down
[9] = small molecules captured by biotinylated probe aFST – biochemical, small-molecule microarray, fluorescence 635/667, stem cell growth factor project, primary screen (AID 1086); conditions: higher = more signal;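 further: score merges 667 nm fluorescence with signal-to-noise of each printed compound spot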
[10] = binders of probe aHhip on microarray, primary screen, stem cell growth factor project, biochemical, small-molecule microarray, fluorescence 635/667 (AID 1087); conditions: higher = more signal;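 further: score merges spot fluorescence at 667nm with spot signal to noise ratio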
[11] = tested on: PRMT1 (protein arginine N-methyltransferase 1); test: small molecules binding arginine methyltransferase PRMT1 – biochemical, small-molecule microarray, 635 nm fluorescence, primary screen (AID 1088); conditions: higher = more signal;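 further: binding of Prmt1 protein to compounds spotted on small-molecule microarray slides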
[12] = growth effects on S. cerevisiae YJM789 – YJM789 clinical isolate, OD600, 24 h, basal, primary screen (AID 1089); conditions: higher = more signal, called active from +8 up or from −8 down;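 further: growth of clinical yeast isolate S. cerevisiae YJM 789 seeded 1000 cells per well; test concentration not given here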
[13] = S. pombe growth modifiers, basal conditions – strain 972, OD600, 24 h, no modulator, primary screen (AID 1090);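 further: basal condition with compound alone and no growth modifier present; test concentration not given here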; conditions: S. pombe 972 growth, higher = more signal, called active from +8 up or from −8 down
[14] = budding yeast growth modifiers under rapamycin – strain BY4716, OD600, 96 h, primary screen (AID 1091); further: test concentration not given here; conditions: S. cerevisiae BY4716 + rapamycin, higher = more signal, called active from +8 up or from −8 down
[15] = biological target: Torsin-1A-interacting protein 2 (Homo sapiens) (UniProt Q8NFQ8); test: small molecules binding lysate-expressed LULL1 – cell lysate, human LULL1 lysate, 635/667 nm fluorescence, primary screen (AID 1092); conditions: small-molecule microarray, hLULL1 lysate binding, 635 nm fluorescence; higher = more signal;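 further: probe is lysate of COS7 cells overexpressing human LULL1; score merges per-feature 667 nm fluorescence with signal-to-noise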
[16] = optical density change of DRC41 E. coli – strain DRC41, OD650, 24 h, E. coli filamentation project, primary screen (AID 1093);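 further: MC1000 strain lacking acrAB efflux and sulA so SOS filamentation is blocked; test concentration not given here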; conditions: E. coli DRC41 growth, higher = more signal, called active from +8 up or from −8 down
[17] = probe aLefty2 binding to arrayed compounds – biochemical, biotinylated probe, 635/667 nm fluorescence, primary screen (AID 1094); conditions: small-molecule microarray, higher = more signal;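 further: score merges spot fluorescence near 667 nm with spot signal-to-noise ratio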
[18] = tested on: Noggin (protein binding on small-molecule microarray); test: small molecules binding Noggin protein – biochemical, 635/667 nm fluorescence, primary screen (AID 1095); conditions: 635 nm fluorescence, higher = more signal;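 further: score merges 667 nm feature fluorescence with signal to noise over triplicate slides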
[19] = biological target: Neurogenic locus notch homolog protein 3 (Homo sapiens) (UniProt Q9UM47); test: small molecules binding NOTCH3 protein – biochemical, 635/667 nm fluorescence, primary screen (AID 1096); conditions: small-molecule microarray, 635 nm fluorescence, higher = more signal
[20] = probe aEGFR binding to arrayed compounds – biochemical, biotinylated probe, 635/667 nm fluorescence, primary screen (AID 1097); conditions: small-molecule microarray, higher = more signal;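 further: probe is a biotinylated anti-EGFR antibody binding compounds printed on slides; score combines fluorescence near 667 nm and signal to noise of each spot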

Pro-neuregulin-1, membrane-bound isoform (Homo sapiens), sequence (Q02297 whole entry, looked up, the tested form may be a part, canonical isoform): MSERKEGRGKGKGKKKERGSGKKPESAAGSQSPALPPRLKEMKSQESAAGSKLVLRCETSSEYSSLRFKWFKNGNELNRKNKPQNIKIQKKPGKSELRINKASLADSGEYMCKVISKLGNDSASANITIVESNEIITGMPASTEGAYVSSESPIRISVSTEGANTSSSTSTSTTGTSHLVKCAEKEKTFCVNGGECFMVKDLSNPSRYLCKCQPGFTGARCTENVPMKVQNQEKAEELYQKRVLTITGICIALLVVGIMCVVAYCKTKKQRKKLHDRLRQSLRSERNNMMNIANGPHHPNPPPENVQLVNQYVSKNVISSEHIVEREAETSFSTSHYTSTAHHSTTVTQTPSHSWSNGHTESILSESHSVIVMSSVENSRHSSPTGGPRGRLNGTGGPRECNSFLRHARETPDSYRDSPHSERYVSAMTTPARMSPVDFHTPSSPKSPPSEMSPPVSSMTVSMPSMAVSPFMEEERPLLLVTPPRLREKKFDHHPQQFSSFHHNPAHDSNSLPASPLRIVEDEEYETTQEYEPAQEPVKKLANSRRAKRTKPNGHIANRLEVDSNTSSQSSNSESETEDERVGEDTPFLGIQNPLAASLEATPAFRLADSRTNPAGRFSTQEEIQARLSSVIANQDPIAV
Neurogenic locus notch homolog protein 3 (Homo sapiens), sequence (Q9UM47 whole entry, looked up): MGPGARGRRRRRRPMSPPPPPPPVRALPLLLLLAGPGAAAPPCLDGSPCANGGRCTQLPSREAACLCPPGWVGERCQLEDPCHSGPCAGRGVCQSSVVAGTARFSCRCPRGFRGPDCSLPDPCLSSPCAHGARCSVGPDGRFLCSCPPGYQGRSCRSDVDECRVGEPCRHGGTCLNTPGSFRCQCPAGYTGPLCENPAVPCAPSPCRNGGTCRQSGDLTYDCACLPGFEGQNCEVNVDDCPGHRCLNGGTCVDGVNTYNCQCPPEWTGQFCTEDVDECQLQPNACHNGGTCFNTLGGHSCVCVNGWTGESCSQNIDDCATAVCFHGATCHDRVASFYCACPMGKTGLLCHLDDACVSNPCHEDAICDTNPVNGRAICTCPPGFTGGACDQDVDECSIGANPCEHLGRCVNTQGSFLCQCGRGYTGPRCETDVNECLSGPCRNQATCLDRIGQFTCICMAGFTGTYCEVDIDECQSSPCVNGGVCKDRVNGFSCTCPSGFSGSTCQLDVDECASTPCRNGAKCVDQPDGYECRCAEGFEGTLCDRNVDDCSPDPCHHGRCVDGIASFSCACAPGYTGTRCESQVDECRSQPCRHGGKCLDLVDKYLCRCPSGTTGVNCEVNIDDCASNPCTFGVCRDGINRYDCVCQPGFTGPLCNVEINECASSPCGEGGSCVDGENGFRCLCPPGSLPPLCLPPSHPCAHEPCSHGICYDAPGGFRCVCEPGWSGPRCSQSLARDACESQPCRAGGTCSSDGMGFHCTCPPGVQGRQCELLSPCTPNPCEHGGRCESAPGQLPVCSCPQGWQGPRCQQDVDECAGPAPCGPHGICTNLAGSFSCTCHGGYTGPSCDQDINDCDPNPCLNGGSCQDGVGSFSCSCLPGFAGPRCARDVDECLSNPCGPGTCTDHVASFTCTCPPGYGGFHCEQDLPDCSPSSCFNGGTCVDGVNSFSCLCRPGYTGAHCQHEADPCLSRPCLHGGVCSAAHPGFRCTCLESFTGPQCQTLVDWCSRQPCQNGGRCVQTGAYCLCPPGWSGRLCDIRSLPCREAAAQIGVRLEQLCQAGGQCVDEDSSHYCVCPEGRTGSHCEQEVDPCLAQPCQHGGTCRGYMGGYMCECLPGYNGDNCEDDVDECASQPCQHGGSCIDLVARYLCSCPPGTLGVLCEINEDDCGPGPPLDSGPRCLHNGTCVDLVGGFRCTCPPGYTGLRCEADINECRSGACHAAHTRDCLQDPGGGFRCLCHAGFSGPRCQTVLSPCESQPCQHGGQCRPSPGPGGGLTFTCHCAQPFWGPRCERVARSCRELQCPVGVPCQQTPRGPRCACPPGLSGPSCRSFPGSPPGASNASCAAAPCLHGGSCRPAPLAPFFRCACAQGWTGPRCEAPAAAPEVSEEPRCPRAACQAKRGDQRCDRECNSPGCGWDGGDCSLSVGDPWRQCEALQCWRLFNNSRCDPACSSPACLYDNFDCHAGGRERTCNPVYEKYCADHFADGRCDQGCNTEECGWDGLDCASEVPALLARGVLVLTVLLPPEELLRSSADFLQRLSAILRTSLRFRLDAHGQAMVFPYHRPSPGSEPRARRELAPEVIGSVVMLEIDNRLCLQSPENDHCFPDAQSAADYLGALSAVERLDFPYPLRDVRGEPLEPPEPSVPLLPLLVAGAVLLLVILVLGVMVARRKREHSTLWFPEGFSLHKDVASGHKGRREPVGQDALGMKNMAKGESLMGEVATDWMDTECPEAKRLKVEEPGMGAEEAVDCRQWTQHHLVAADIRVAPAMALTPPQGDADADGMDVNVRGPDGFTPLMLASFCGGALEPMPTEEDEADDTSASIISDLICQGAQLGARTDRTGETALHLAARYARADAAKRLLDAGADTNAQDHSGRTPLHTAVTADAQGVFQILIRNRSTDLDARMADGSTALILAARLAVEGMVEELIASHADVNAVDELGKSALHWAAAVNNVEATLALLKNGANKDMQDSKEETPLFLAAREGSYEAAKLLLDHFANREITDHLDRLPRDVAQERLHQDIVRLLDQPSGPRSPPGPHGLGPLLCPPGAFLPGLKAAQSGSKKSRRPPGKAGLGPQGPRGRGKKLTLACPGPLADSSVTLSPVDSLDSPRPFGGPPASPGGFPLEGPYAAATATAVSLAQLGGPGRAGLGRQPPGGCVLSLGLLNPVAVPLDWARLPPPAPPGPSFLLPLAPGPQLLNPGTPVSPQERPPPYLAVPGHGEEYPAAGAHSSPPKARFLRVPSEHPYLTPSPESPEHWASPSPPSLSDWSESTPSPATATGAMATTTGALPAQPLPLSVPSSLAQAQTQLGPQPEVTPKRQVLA
Torsin-1A-interacting protein 2 (Homo sapiens), sequence (Q8NFQ8 whole entry, looked up): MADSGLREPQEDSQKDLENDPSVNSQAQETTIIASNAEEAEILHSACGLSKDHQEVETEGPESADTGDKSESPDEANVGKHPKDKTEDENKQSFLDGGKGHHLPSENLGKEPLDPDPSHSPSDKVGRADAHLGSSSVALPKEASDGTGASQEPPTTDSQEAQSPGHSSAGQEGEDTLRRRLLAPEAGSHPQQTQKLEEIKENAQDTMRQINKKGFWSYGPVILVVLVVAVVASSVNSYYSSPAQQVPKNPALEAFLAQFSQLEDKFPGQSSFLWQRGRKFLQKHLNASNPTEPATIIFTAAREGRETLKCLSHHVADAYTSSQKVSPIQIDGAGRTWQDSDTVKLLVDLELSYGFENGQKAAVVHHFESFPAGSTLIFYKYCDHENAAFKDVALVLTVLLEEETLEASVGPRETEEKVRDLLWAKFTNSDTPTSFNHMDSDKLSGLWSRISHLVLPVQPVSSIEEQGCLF

SMILES | composite z-score [1] | composite z-score [2] | composite z-score [3] | composite z-score [4] | composite z-score [5] | composite z-score [6] | composite z-score [7] | z-score [8] | composite z-score [9] | composite z-score [10] | composite z-score [11] | z-score [12] | z-score [13] | z-score [14] | composite z-score [15] | z-score [16] | composite z-score [17] | composite z-score [18] | composite z-score [19] | composite z-score [20]
CCCC[C@H]1OB(O)C[C@H]2C1=C(C)C[C@H]1C(=O)N(Cc3ccccc3)C(=O)[C@H]12 | -0.573 | 0.383 | 0.0171 | 0.951 | 0.316 | 0.421 | 0.795 | 0.758 (inactive) | 0.267 | 0.312 | 0.705 | -0.482 (inactive) | -1.33 (inactive) | -1.04 (inactive) | 0.342 | 1.75 (inactive) | -0.102 | 0.919 | 0.666 | 0.0215
CCCCC(O)C1C=CC2C(=O)N(C3CCCCC3)C(=O)C2N1Nc1ccc(OC)cc1 (stereo not given) | -0.362 | 0.139 | -0.0056 | 0.441 | 1.45 | 1.29 | 1.13 | 0.405 (inactive) | 0.583 | 0.107 | 1.19 | 0.595 (inactive) | 0.241 (inactive) | 1.15 (inactive) | 2.77 | 0.202 (inactive) | 0.165 | 0.5 | 1.1 | -0.0661
COCCCNC(=O)[C@@]1(c2ccc([N+](=O)[O-])cc2)CC(=O)N(CC23CC4CC(CC(C4)C2)C3)[C@@H]1c1ccc(CO)cc1 | -0.46 | 0.666 | -0.0453 | 0.264 | 1.36 | 0.43 | 1.17 | -2.08 (inactive) | 0.573 | -0.0296 | 1.54 | 0.38 (inactive) | -0.634 (inactive) | -0.101 (inactive) | 2.28 | 1.45 (inactive) | 0.0054 | 1.54 | 1.08 | 0.0117
COC(=O)[C@@]1(Cc2ccccc2N=[N+]=[N-])COC(c2ccc(OCCCO)cc2)=N1 | 1.34 | 2.03 | -0.0706 | -0.282 | 0.0164 | 1.24 | 1.21 | -0.904 (inactive) | 0.498 | 0.0176 | 1.24 | -1.33 (inactive) | -11 (active) | -1.99 (inactive) | 2.08 | -0.574 (inactive) | 0.137 | -0.353 | 0.0418 | -0.0762
C=CC[C@@]1(C(=O)O)N=C(c2ccc(OCCCO)cc2)O[C@@H]1c1ccccc1N=[N+]=[N-] | 1.44 | -0.0147 | -0.0112 | 0.484 | 0.0707 | 0.915 | 1.07 | 4.25 (inactive) | 0.965 | 0.421 | 1.23 | 0.0908 (inactive) | -0.594 (inactive) | -1.46 (inactive) | 3.24 | 0.0672 (inactive) | 0.23 | -0.203 | -0.231 | -0.0225
COCCOC(=O)N1C(=O)[C@@]2(c3cc(C#CCCO)ccc31)[C@H](c1ccc(O)cc1)N1[C@H](c3ccccc3)[C@H](c3ccccc3)OC(=O)[C@H]1[C@@H]2C(N)=O | 1.04 | 0.751 | -0.0173 | 0.203 | -0.982 | 1.08 | 1.42 | -0.966 (inactive) | 0.102 | 0.113 | 1.14 | 0.253 (inactive) | 0.479 (inactive) | 0.418 (inactive) | 1.51 | -0.834 (inactive) | 0.0002 | -0.243 | 0.213 | -0.178
O=C(NCc1ccccc1)[C@]1(CCS(=O)(=O)c2ccccc2)N=C(c2ccc(OCCCO)cc2)O[C@@H]1c1ccccc1 | 0.0169 | 0.938 | 0.0485 | 1.05 | 1.68 | 1.48 | 1.18 | -2.35 (inactive) | 1.31 | -0.378 | 1.57 | 0.63 (inactive) | 0.194 (inactive) | 36.9 (active) | 1.78 | 0.887 (inactive) | -0.0552 | 0.204 | 1.07 | 0.219
CCCCCN1CC=CC23O[C@@H]4/C=C\CCC(C)OC(=O)C4[C@H]2C(=O)N(CCCCCO)[C@@H]3C1=O (stereo not given in full) | -0.0551 | 0.698 | -0.0871 | -0.524 | -0.862 | 0.948 | -0.69 | 0.312 (inactive) | -0.467 | 0.344 | -0.103 | -1.46 (inactive) | -0.773 (inactive) | -1.39 (inactive) | -1.94 | 2.19 (inactive) | -0.0491 | -0.0687 | 0.0156 | -0.149
CC(=O)NCCCC[C@@H]1NC(=O)[C@@H]2C[C@H](C(=O)NCCCCN(C)C)[C@H](c3ccc(O)cc3)N2C1=O | 0.641 | -0.241 | -0.168 | -0.971 | -1.09 | -0.463 | 0.939 | -0.816 (inactive) | -0.0292 | 0.0373 | -0.0942 | -0.442 (inactive) | 0.169 (inactive) | -0.687 (inactive) | 1.65 | 1.14 (inactive) | -0.0906 | -0.126 | -0.322 | -0.109
COCC(=C=CC[C@@H](O)c1ccc(CO)o1)CCO | -0.403 | -0.196 | -0.188 | 0.502 | -0.235 | 0.178 | -0.149 | -1.71 (inactive) | -0.0032 | 0.011 | 0.737 | -3.24 (inactive) | -2.34 (inactive) | -2.27 (inactive) | -0.816 | 1.6 (inactive) | -0.256 | 1.33 | 0.735 | -0.0943
